{"source": "PubChem BioAssay AID624297", "about": "(National Center for Advancing Translational Sciences (NCATS), 2012)", "note": "Values joined by “and” are separate entries in the source; they are usually repeats but may differ in a detail not shown here. Identical values can stand only once. In all, about 340,000 compounds went through this assay and about 6,200 (1.8%) were called active. Where a call stands in place of a potency, no number is given. Not shown: some 10% with an inconclusive outcome. The call rests on the fitted dose curve; in most records, active means well fitted activation curve with a large enough effect; inconclusive means small, poorly fitted or top-dose-only effect; inactive means no such curve, though single readings can be large or run the other way. Many of the other results were omitted from the sample, so actives are more common in it than they were.", "data": [{"experiment": "A quantitative high throughput screen for small molecules that induce DNA re-replication in SW480 colon adenocarcinoma cells; further: nearly all actives have a fitted effect of over 55% in size; further: potency means the concentration at half of the fitted maximal effect.", "settings": "Hoechst DNA content imaging, 48 h; series mostly up to 46.1 µM", "procedure,_shortened": "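First, 250 cells per well were seeded. Next, compound or vehicle (23 nL) was pinned in, plates sat 48 hr at 37 C. Finally Hoechst was added for 40 min before fluorescence scanning.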", "values": [{"molecule": "Cc1nc(N)sc1-c1ccccc1", "Potency": "inactive"}, {"molecule": "CCCN(CC(=O)Nc1ccccc1C)C(=O)c1ccc(OCC(=O)N2CCOCC2)c(OCC)c1", "Potency": "inactive"}, {"molecule": "CCC(=O)NC(Nc1nc2ccc(C)cc2s1)(C(=O)OC)C(F)(F)F", "note": "(stereo not drawn)", "Potency": "inactive"}, {"molecule": "C=CC[C@H](CC(=O)N(CCO)Cc1ccccc1)C(=O)N[C@@H](COC(=O)[C@@H](CC=C)Cc1ccc(F)cc1)Cc1ccccc1", "Potency": "inactive"}, {"molecule": "Cc1nc2ccccc2c(C(=O)O)c1-c1ccccn1", "Potency": "inactive"}, {"molecule": "COc1ccc2c(CC(=O)NNC(=O)c3ccccc3F)coc2c1", "Potency": "inactive"}, {"molecule": "Cc1cc(=O)oc2cc(OCC3CC(c4ccccc4Cl)=NO3)ccc12", "note": "(stereo not drawn)", "Potency": "3.66 µM (active)"}, {"molecule": "O=C(CC(O)(C(F)(F)F)C(F)(F)F)Nc1ccc(Cl)c(Cl)c1", "Potency": "14.6 µM (active)"}, {"molecule": "COc1cc(/C=C2\\CCCc3c2nc2ccccc2c3C(=O)O)cc(Cl)c1O", "Potency": "inactive"}, {"molecule": "CC(NC(=O)c1ccccc1)C(=O)OCC(=O)Nc1cccc(S(=O)(=O)N2CCCC2)c1", "note": "(stereo not drawn)", "Potency": "inactive"}, {"molecule": "Cc1noc(C)c1C(=O)OC(C)C(=O)Nc1ccc2c(c1)OCO2", "note": "(stereo not drawn)", "Potency": "inactive"}, {"molecule": "CC1CCCN(C(=O)Cn2c(=O)oc3cc(S(=O)(=O)N4CCCCC4C)ccc32)C1", "note": "(stereo not drawn)", "Potency": "inactive"}, {"molecule": "Cc1cc([N+](=O)[O-])ccc1NS(=O)(=O)c1ccccc1", "Potency": "inactive"}, {"molecule": "CS(=O)(=O)Nc1ccccc1C(=O)OCC(=O)NC1CC1", "Potency": "inactive"}, {"molecule": "Cc1cc(C)nc(S/C=C/C(=O)c2ccccc2)n1", "Potency": "4.61 µM (active)"}, {"molecule": "CCOc1ccc(NC(=O)CSc2nc3ccccc3c(=O)n2Cc2cccs2)cc1", "Potency": "1.64 µM (active)"}, {"molecule": "O=C1c2cccc3c([N+](=O)[O-])ccc(c23)C(=O)N1CC1CCCO1", "note": "(stereo not drawn)", "Potency": "5.8 µM (active)"}, {"molecule": "CCOC(=O)C1CCCN(C(=O)c2ccc(C)c(S(=O)(=O)N3CCCCC3)c2)C1", "note": "(stereo not drawn)", "Potency": "inactive"}, {"molecule": "NS(=O)(=O)c1ccc(NC(=O)COC(=O)c2ccco2)cc1", "Potency": "inactive"}, {"molecule": "S=C(Nc1ccccc1)Nc1ccc2ccccc2c1", "Potency": "inactive"}, {"molecule": "CC(C(=O)NC1CCCC1)N(c1ccc(Oc2ccccc2)cc1)S(C)(=O)=O", "note": "(stereo not drawn)", "Potency": "inactive"}, {"molecule": "CN1C(=O)c2ccc(NC(=O)C3CCCCC3)cc2C1=O", "Potency": "16.4 µM (active)"}, {"molecule": "COc1cc(OC)c(C(=O)NNC(=O)c2ccc(NS(=O)(=O)c3cccs3)cc2)cc1OC", "Potency": "inactive"}, {"molecule": "Cc1cc(-c2ccc(C)c(S(=O)(=O)NC(C)Cc3ccco3)c2)on1", "note": "(stereo not drawn)", "Potency": "inactive"}, {"molecule": "CCN([C@H](CO)C(C)C)S(=O)(=O)c1ccccc1Br", "Potency": "inactive"}, {"molecule": "Cc1ccc(NC(=O)CC(=O)Nc2ccc(C)cc2)cc1", "Potency": "inactive"}, {"molecule": "COC(=O)Nc1nc2ccc(Sc3ccccc3)cc2[nH]1", "Potency": "640 nM (active) and 2.06 µM (active)"}, {"molecule": "CC1=Nn2c(nnc2-c2ccccc2)SC1", "Potency": "inactive"}, {"molecule": "Oc1ccccc1N1CCN(c2ncnc3sc(-c4ccccc4)cc23)CC1", "Potency": "inactive"}, {"molecule": "O=C(NNC(=O)C1CCCC1)c1ccc(F)cc1", "Potency": "inactive"}, {"molecule": "Cc1cccc(NC(=O)c2ccc(S(=O)(=O)N(C)c3ccccc3)cc2)n1", "Potency": "inactive"}, {"molecule": "COc1cccc2oc(CCc3ccccc3)cc(=O)c12", "Potency": "inactive"}, {"molecule": "O=C1COc2ccc(C(=O)COC(=O)CCOc3ccccc3)cc2N1", "Potency": "inactive"}, {"molecule": "CCOc1cccc(SCc2noc(C(=O)NC(C)C)c2C(=O)O)c1", "Potency": "inactive"}, {"molecule": "O=C(CNC(=O)c1ccco1)NNC(=O)c1ccc(Br)cc1", "Potency": "inactive"}, {"molecule": "O=C(OCCOc1ccccc1F)c1cc(S(=O)(=O)N2CCOCC2)ccc1F", "Potency": "inactive"}, {"molecule": "CCOc1ccc(S(=O)(=O)Nc2ccc(OC)nc2)cc1", "Potency": "inactive"}, {"molecule": "CCO[C@H]1OC(C(=O)NCc2ccccc2)=C[C@@H](c2coc3ccccc3c2=O)[C@@H]1CCCO", "Potency": "inactive"}, {"molecule": "Cc1ccc(SC(CC(=O)c2ccc(C(C)(C)C)cc2)C(=O)O)cc1", "note": "(stereo not drawn)", "Potency": "20.6 µM (active)"}, {"molecule": "COc1ccc(/C=N/NS(=O)(=O)c2ccc(NC(C)=O)cc2)cc1", "Potency": "inactive"}, {"molecule": "O=C1CC(C(=O)O)NC(=S)N1", "note": "(stereo not drawn)", "Potency": "inactive"}, {"molecule": "COc1ccc(/C=C/C(=O)OCC(=O)N2CCN(S(=O)(=O)c3ccc(C)cc3C)CC2)cc1OC", "Potency": "inactive"}, {"molecule": "Cc1ccc(Nc2c(O)nc[nH]c2=O)cc1C", "Potency": "inactive"}, {"molecule": "O=[N+]([O-])c1ccc(N=NNc2ccc([N+](=O)[O-])cc2)cc1", "Potency": "inactive"}, {"molecule": "CCOC(=O)c1cnc2sccn2c1=O", "Potency": "14.6 µM (active)"}, {"molecule": "CCCCNC1(C#N)CCN(Cc2ccccc2)CC1", "Potency": "inactive"}, {"molecule": "N#Cc1cccc(NC(=O)COC(=O)c2ccccc2C(=O)c2ccc(Cl)c([N+](=O)[O-])c2)c1", "Potency": "inactive"}, {"molecule": "O=C(Nc1ccc(Sc2ccc(Br)cc2)cc1)c1ccco1", "Potency": "inactive"}, {"molecule": "OCC1(CO)CC2(C1)CC(CO)(CO)C2", "Potency": "inactive"}, {"molecule": "Cc1coc2c(O)cc3c(c12)OC1(N2CCCCC2)C(=O)NCCCC31", "note": "(stereo not drawn)", "Potency": "20.6 µM (active) and 7.08 µM (active)"}, {"molecule": "COc1cccc(NC(=O)CN(C)C(=O)/C=C/c2cn(-c3ccccc3)nc2-c2cccs2)c1", "Potency": "inactive"}, {"molecule": "COC1=NC2=NCCN2C(OC)=N1", "Potency": "inactive"}, {"molecule": "COc1ccc(/C=N/NC(=O)C2CC2)c(OC)c1OC", "Potency": "inactive"}, {"molecule": "CCOC(=O)c1ccc(NC(=O)c2cccnc2)cc1", "Potency": "inactive"}, {"molecule": "O=C(Nc1ccccn1)C1CCN(S(=O)(=O)c2ccccc2)CC1", "Potency": "inactive"}, {"molecule": "COc1ccc(CC(=O)Nc2ccc(C(=O)NC(C)(C)C)cc2)cc1", "Potency": "inactive"}, {"molecule": "O=C(/C=C/c1ccc([N+](=O)[O-])o1)NNC(=O)c1ccc(F)cc1", "Potency": "3.66 µM (active)"}, {"molecule": "COc1ccccc1NC(=O)CSc1nc2sc3c(c2c(=O)n1-c1ccccc1)CCN(C)C3", "Potency": "inactive"}, {"molecule": "CCOc1cc2c(cc1OCC)C(C(=O)O)C(c1ccc(OC)c(O)c1)N(C)C2=O", "note": "(stereo not drawn)", "re-replication activation": "-13.5% [at 9.22 µM] (inactive)"}, {"molecule": "CCOC(=O)CCC(NC(=O)c1ccc(CNc2nc3cc(C(F)(F)F)ccc3nc2C(=O)OCC)cc1)C(=O)OCC", "note": "(stereo not drawn)", "Potency": "inactive"}, {"molecule": "C[C@@H](NC(=O)OC(C)(C)C)c1nnc(S(=O)(=O)Cc2ccccc2)o1", "Potency": "13 µM (active)"}, {"molecule": "C[C@H](CO)N1C[C@H](C)[C@@H](CN(C)Cc2ccc(-c3ccccc3)cc2)Oc2ccc(NC(=O)Cn3cnnn3)cc2C1=O", "Potency": "inactive"}, {"molecule": "c1ccc(C(=NNc2nc3ccccc3s2)c2ccccn2)cc1", "Potency": "0.259 µM (active)"}, {"molecule": "O=C(CSc1ncnc2sccc12)NC1CCS(=O)(=O)C1", "note": "(stereo not drawn)", "Potency": "inactive"}, {"molecule": "CCOc1cc(C(=O)N(Cc2ccccc2)c2ccc(C)cc2)ccc1OCC(=O)N1CCOCC1", "Potency": "inactive"}, {"molecule": "CCOc1cccc(=O)c2c(C)n(CC3CCCO3)c(C)c12", "note": "(stereo not drawn)", "Potency": "inactive"}, {"molecule": "CC(=O)NC(CC(=O)Nc1ccc(S(=O)(=O)N2CCOCC2)cc1)c1ccccc1", "note": "(stereo not drawn)", "Potency": "inactive"}, {"molecule": "O=C(NCCC1CCCCN1S(=O)(=O)c1ccc(F)cc1)C(=O)NC1CC1", "note": "(stereo not drawn)", "Potency": "inactive"}, {"molecule": "NC(=S)NN=C1CCCC(C(F)(F)F)C1", "note": "(stereo not drawn)", "Potency": "inactive"}, {"molecule": "CCN(c1ccccc1)S(=O)(=O)c1ccc(C(=O)Nc2nccs2)cc1", "Potency": "inactive"}, {"molecule": "O=[N+]([O-])c1cccc2ncccc12", "Potency": "inactive"}, {"molecule": "CCCn1nc(NC(=O)C(C)C)c2cc3cc(OC)ccc3nc21", "Potency": "9.2 µM (active)"}, {"molecule": "NC(=O)C1(Nc2ccc([N+](=O)[O-])cc2)CCCC1", "Potency": "inactive"}, {"molecule": "O=C(NCCN1CCOCC1)c1cc(-c2cccs2)nc2ccccc12", "Potency": "inactive"}, {"molecule": "Cc1ccc(/C=N/NC(=O)c2sccc2OCc2ccc(F)cc2)cc1", "Potency": "16.4 µM (active)"}, {"molecule": "COc1ccc(C(=O)N2CC3(C)CC2CC(C)(C)C3)cc1OC", "note": "(stereo not drawn)", "Potency": "inactive"}, {"molecule": "CCNC(=O)CSc1nc(-c2ccccc2)cs1", "Potency": "inactive"}, {"molecule": "Cc1ccc(/C=C/C(=O)Nc2ccc([N+](=O)[O-])c(NC(=O)/C=C/c3ccc(C)o3)c2)o1", "Potency": "inactive"}, {"molecule": "COC(=O)C1CCN(C(=O)COC(=O)c2cc(S(=O)(=O)N3CCOCC3)ccc2C)CC1", "Potency": "inactive"}, {"molecule": "NS(=O)(=O)c1ccc(NC(=O)COC(=O)c2c3c(nc4ccccc24)/C(=C\\c2ccc4c(c2)OCO4)CCC3)cc1", "Potency": "7.31 µM (active) and 11.6 µM (active)"}, {"molecule": "O=C(Nc1cccc(-c2cscn2)c1)C1CCN(Cc2ccsc2)CC1", "Potency": "inactive"}, {"molecule": "CC(OC(=O)CNC(=O)c1ccc(Cl)c([N+](=O)[O-])c1)C(=O)NCc1ccco1", "note": "(stereo not drawn)", "Potency": "inactive"}, {"molecule": "N#Cc1c(C(F)(F)F)cc(-c2cccs2)nc1N1CCCCC1", "Potency": "inactive"}, {"molecule": "Cc1ccc(S(=O)(=O)c2nnn3c2nc(N2CCN(c4ccccn4)CC2)c2ccccc23)cc1", "Potency": "inactive"}, {"molecule": "COC(=O)c1ccc(C)c(NC(=O)Cn2c(C)csc2=O)c1", "Potency": "inactive"}, {"molecule": "COc1cc(OC)cc(C(=O)NCC(=O)OCC(=O)NC(C)CCc2ccccc2)c1", "note": "(stereo not drawn)", "Potency": "inactive"}, {"molecule": "COc1ccc(CCNC(=O)c2ccc(NC(=O)CC3SC(N4CCCCC4)=NC3=O)cc2)cc1OC", "note": "(stereo not drawn)", "Potency": "inactive"}, {"molecule": "O=C(CSc1cccc[n+]1[O-])c1ccc(-c2ccccc2)cc1", "Potency": "2.82 µM (active)"}, {"molecule": "COc1ccccc1-c1nc(SC)n[nH]1", "Potency": "inactive"}, {"molecule": "COc1ccc(Nc2cc(=O)oc3ccccc23)cc1", "Potency": "5.17 µM (active)"}, {"molecule": "Cc1cc2c(cc1C)NC1(C[C@H]3CCC(=O)N4CC[C@@H](C1)[C@@H]34)C(=NC(C)(C)CC(C)(C)C)N2", "note": "(stereo partly drawn)", "Potency": "inactive"}, {"molecule": "O=C1N[C@@H](c2ccccc2)COC(=O)[C@H](Cc2ccc(F)cc2)C/C=C\\C[C@@H]1CC(=O)N(CCO)Cc1ccccc1", "Potency": "inactive"}, {"molecule": "CC(C(=O)NC1CCS(=O)(=O)C1)N1C(=O)/C(=C/c2ccc(Cl)cc2)SC1=S", "note": "(stereo not drawn)", "Potency": "inactive"}, {"molecule": "COc1cc(OC)cc(C(=O)N[C@H](C(=O)NNC(=O)c2ccc(Br)cc2)C(C)C)c1", "Potency": "inactive"}, {"molecule": "C=CCN1C=C(C(=O)c2ccccc2)C(=O)CC1", "Potency": "inactive"}, {"molecule": "FC(F)(F)c1ccc(-c2cccc3c2C2CC3CCN2Cc2ccccc2)cc1", "note": "(stereo not drawn)", "Potency": "inactive"}, {"molecule": "CC1CCC(NC(=O)C2c3ccccc3C(=O)N2Cc2ccc3c(c2)OCO3)CC1", "note": "(stereo not drawn)", "Potency": "inactive"}, {"molecule": "Cc1cccc(C)c1NC(=O)CN(C)C(=O)CCC(=O)c1ccccc1", "Potency": "inactive"}]}]}
